Compound activity: PubChem BioAssay, Broad Institute
PD-1 reversal – activators reversing PD-1 mediated T-cell inhibition, primary screen, luminescence, primary human CD4 T cells, PD-L1 beads. CellTiter-Glo 96 h. activation, % (concentration not given with the values). 29,000 tested, under 10 active; call rule not given here;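 also: 0% = median vehicle wells and 100% = positive control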
Hedgehog inh – Hedgehog pathway signaling inhibitors, primary screen, luminescence, Shh-LIGHT2 cells, Gli-luciferase | Shh-LIGHT2 Gli-luciferase reporter, 30 h | inhibition, % (test concentration not listed) | 22,000 compounds, 2.1% hits | AID 2313, 2010;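 active = mean inhibition across valid replicates above about 65%, limit read from the data; inconclusive = mean under the limit, yet half or more replicates past it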;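 also: pathway switched on by Shh-conditioned medium diluted 1 in 25 in low serum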
NOMO-1 viab – NOMO-1 AML cell viability reduction, primary screen, STK33 inhibitor project, CellTiter-Glo luminescence; AID 2330, 2010; 37,000 compounds, 7.5% hits; inhibition, % (concentration not given with the values); NOMO-1 AML viability, 72 h; in the data active = inhibition above about 80%; inconclusive = no clear call, values can overlap the other calls
The depositor's hits bear a star; ? = inconclusive; . = no result shown. Compounds with a hit are over-represented: about 7.7% of the library has one in this group of screens.

SMILES	PD-1 reversal	Hedgehog inh	NOMO-1 viab
C[C@@H]1CN([C@H](C)CO)C(=O)Cc2cc(NC(=O)Nc3ccc4c(c3)OCO4)ccc2O[C@@H]1CN(C)Cc1ccc(Oc2ccccc2)cc1	1	32	119*
COc1ccc(CN(C)C[C@H]2Oc3ccc(NC(=O)Nc4ccc(C(F)(F)F)cc4)cc3CC(=O)N([C@H](C)CO)C[C@H]2C)cc1	-3	12	127*
Cc1cccc(-n2c3c(c(=O)[nH]c2=S)C(NC(=O)CN2CCCC2=O)(C(F)(F)F)C(=O)N3)c1 (configuration not stated)	2	.	7
CCOC(=O)c1ccccc1NC(=O)CC1Sc2ccc(C(F)(F)F)cc2NC1=O (configuration not stated)	-2	.	18
CCOC(=O)c1cnc(SCC(=O)Nc2ccc(F)c(F)c2F)nc1N	2	.	5
CCN(CC(=O)O)S(=O)(=O)c1ccc(OC)cc1	1	.	3
COC(=O)c1sc(N2C(=O)C(=O)C(C(=O)c3ccc(OC)c(C)c3)C2c2ccco2)nc1C (configuration not stated)	-1	.	22
Cc1cc(C)n(Cc2ccccc2)c(=O)c1C#N	0	.	-12
COc1ccc(C2C3=C(CC(C)(C)CC3=O)N(C)C3=C2C(=O)CC(C)(C)C3)cc1	0	-4	7
CC(C)N(Cc1nc(-c2ccccc2Cl)no1)S(=O)(=O)c1ccc([N+](=O)[O-])cc1	0	.	12
CC(C)(C)c1ccc(NC(=O)c2cnccn2)cc1	0	-19	22
C[C@H](CO)N1C[C@H](C)[C@H](CN(C)S(=O)(=O)c2ccc(F)cc2)Oc2c(NC(=O)Nc3ccccc3)cccc2C1=O	-1	100*	17
CCOC(=O)CSc1nnc2c(n1)[nH]c1ccccc12	.	.	111*
Oc1c(C(Nc2cccnc2)c2ccc(Cl)cc2)ccc2cccnc12 (configuration not stated)	-14	.	120*
O=C(CS(=O)c1ccccc1[N+](=O)[O-])Nc1cccc(C(F)(F)F)c1 (configuration not stated)	-3	.	43
C[C@H]1CN([C@@H](C)CO)C(=O)c2cc(NC(=O)C3CCCCC3)ccc2O[C@@H]1CN(C)Cc1ccc(-c2ccccc2)cc1	-4	3	100*
C[C@@H]1CN([C@H](C)CO)C(=O)c2cccc(NS(=O)(=O)c3ccc(Cl)cc3)c2O[C@H]1CN(C)Cc1ccc(C(=O)Nc2ccccc2N)cc1	-1	.	67
C[C@@H]1CN([C@H](C)CO)C(=O)Cc2cc(NC(=O)Nc3ccc(C(F)(F)F)cc3)ccc2O[C@H]1CN(C)Cc1ccc(C(=O)O)cc1	1	-14	13
Cc1c(Cl)cccc1NC(=O)c1ccc(OCC(=O)Nc2ccc(F)cc2)cc1	-1	.	13
C=CCNc1sc(N)c(C#N)c1C(=O)c1ccc(Br)s1	0	-10	-27
C[C@@H]1CN([C@@H](C)CO)C(=O)Cc2cc(NC(=O)Nc3ccc4c(c3)OCO4)ccc2O[C@@H]1CN(C)Cc1ccc(Oc2ccccc2)cc1	-3	48	107*
Cc1cc(N(CC(=O)Nc2ccc(Cl)cc2C)S(C)(=O)=O)ccc1Br	1	.	87*
CC[C@H](CO)Nc1nc(NCc2ccccc2)c2ncn(C(C)C)c2n1	4	52	?
C[C@@H]1CN([C@H](C)CO)C(=O)c2cccc(NC(=O)Nc3ccc(C(F)(F)F)cc3)c2O[C@H]1CN(C)Cc1ccc(C(F)(F)F)cc1	-5	-9	?
COc1ccc(NC(=O)Nc2ccc3c(c2)CC(=O)N([C@H](C)CO)C[C@@H](C)[C@H](CN(C)Cc2ccc(C(F)(F)F)cc2)O3)cc1	.	-33	113*
SMILES	PD-1 reversal	Hedgehog inh	NOMO-1 viab
COc1ccc(Cl)cc1N(CC(=O)Nc1ccc(C(F)(F)F)cc1)S(C)(=O)=O	0	.	3
C[C@@H]1CN([C@H](C)CO)C(=O)Cc2cc(NC(=O)Nc3ccc(C(F)(F)F)cc3)ccc2O[C@H]1CN(C)Cc1ccc(C(=O)Nc2ccccc2N)cc1	-1	.	24
O=C(O)CCNS(=O)(=O)c1cccc(F)c1	1	.	4
Cc1cc2nc(-c3ccc(C)c(NC(=O)COc4ccc([N+](=O)[O-])cc4)c3)oc2cc1C	0	.	94*
N#CC(C(=O)c1cccc(C(F)(F)F)c1)=C1SCCCCS1	0	-17	57
COc1c(O)c(C(=O)/C=C\c2ccccc2)c(OC)c(OC)c1OC	-3	-20	58
Cn1c(SCC(=O)Nc2cc(C(F)(F)F)ccc2Cl)nnc1-c1cnccn1	-1	.	-13
O=C(CSCc1ccccc1Br)Nc1cccnc1	.	.	23
C[C@@H]1CN([C@H](C)CO)C(=O)Cc2cc(NC(=O)CCN3CCOCC3)ccc2O[C@H]1CN(C)Cc1ccc(C(=O)Nc2ccccc2N)cc1	0	.	-3
COc1ccc([N+](=O)[O-])cc1NC(=O)CN(c1ccccc1Cl)S(C)(=O)=O	1	.	17
C[C@H]1CN([C@@H](C)CO)C(=O)Cc2cc(NC(=O)Nc3cccc4ccccc34)ccc2O[C@@H]1CN(C)Cc1ccc(Cl)c(Cl)c1	2	-2	108*
Cn1ncc(Br)c1-c1nc2ccccc2[nH]1	-1	-22	4
COc1ccc(S(=O)(=O)Nc2ccc3c(c2)C(=O)N([C@H](C)CO)C[C@H](C)[C@H](CN(C)Cc2ccc(Cl)c(Cl)c2)O3)cc1	-1	16	73
COC(=O)CCSc1nc2sc3c(c2c(=O)n1-c1cccc(C)c1)CC(C)(C)OC3	-1	.	23
C[C@H]1CN([C@@H](C)CO)C(=O)Cc2cc(NC(=O)CCCCCC(=O)Nc3ccccc3N)ccc2O[C@@H]1CN(C)CC1CC1	2	.	21
Cc1ccc(S(=O)(=O)Nc2ccc3c(c2)CC(=O)N([C@H](C)CO)C[C@H](C)[C@H](CN(C)CC2CCCCC2)O3)cc1	-2	32	99*
C[C@H]1CN([C@@H](C)CO)C(=O)c2cc(NC(=O)Nc3ccc4c(c3)OCO4)ccc2O[C@H]1CN(C)Cc1ccc2c(c1)OCO2	0	.	93*
C[C@H]1CN([C@@H](C)CO)C(=O)Cc2cc(NC(=O)Nc3ccc(C(F)(F)F)cc3)ccc2O[C@@H]1CN(C)Cc1ccncc1	.	38	20
COc1cc2c(cc1NC(=S)NCc1ccco1)oc1ccccc12	-10	.	93*
N#Cc1ccc(CSc2nc(-c3cccs3)c3c(c2C(=O)O)CCCC3)cc1	4	?	11
Cc1coc(C)c1C(=O)CC1(O)C(=O)N(Cc2cccc3ccccc23)c2ccccc21 (configuration not stated)	1	.	40
COc1ccc(NC(=O)Nc2ccc3c(c2)C(=O)N([C@H](C)CO)C[C@@H](C)[C@@H](CN(C)Cc2ccc(Oc4ccccc4)cc2)O3)cc1	.	96*	122*
C[C@H]1CN([C@@H](C)CO)C(=O)c2cccc(NS(=O)(=O)c3ccc(Cl)cc3)c2O[C@@H]1CN(C)Cc1ccc(C(=O)Nc2ccccc2N)cc1	-3	.	126*
